# In the supplement of paper PMC10600219:
# Counter-ions that a name gives are not always drawn. The full ranking holds about 2,800 compounds; the median of “cell viability relative to vehicle” is about 0.98, and the lowest 2% start at about 0.45. Shown is part of a subset that was picked to be rich in the lowest values.
# Test system: NCI-H2228 alectinib-DTP
# Assay: cell viability relative to vehicle (fraction of vehicle); NCI-H2228 is an ALK-positive lung cancer line and DTP means drug-tolerant persister; higher = less growth inhibition
# Details: 100 nM; treatment time 6 days
# In short: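 Each value is viability relative to vehicle-treated cells, measured as ATP with the CellTiter-Glo 3D Cell Viability Assay. Parental NCI-H2228 cells and drug-tolerant persisters (1000 nM targeted drug, 13 days) in 384-well plates received the 3114-agent TargetMol anti-cancer compound library at 100 nM, or DMSO, and were read 6 days later.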
row,SMILES,cell viability
1,Cn1cc(C2=C(c3cccc(N)c3)C(=O)NC2=O)c2ccccc21,0.932
2,Cc1nc2cccc(N)c2c(=O)n1C1CCC(=O)NC1=O (configuration not stated) [Avadomide],0.982
3,O=C([O-])CN(CCN(CC(=O)[O-])CC(=O)O)CC(=O)[O-].[Na+].[Na+].[Na+] [Edetate Trisodium],1.15
4,O=C(NO)c1cnc(NC2(c3ccccc3)CC2)nc1,1.01
5,C=CC(=O)Nc1cccc(Oc2nc(Nc3ccc(N4CCN(C)CC4)c(F)c3)nc3[nH]ccc23)c1 [Avitinib],0.747
6,O=C(O)c1ccc2c(c1)C(=O)c1ccccc1C2=O,1.08
7,O=c1cc(-c2ccc(O[C@@H]3O[C@H](CO)[C@@H](O)[C@H](O)[C@H]3O)cc2)oc2cc(O)c([C@@H]3O[C@H](CO)[C@@H](O)[C@H](O)[C@H]3O[C@@H]3OC[C@H](O)[C@H](O)[C@H]3O)c(O)c12 [Vaccarin],0.919
8,C[C@H]1COC2(CCN(c3nc(=O)c4cc(C(F)(F)F)cc([N+](=O)[O-])c4s3)CC2)O1,1.05
9,COC[C@H](NC(=O)c1cnc(C)s1)C(=O)N[C@@H](COC)C(=O)N[C@@H](Cc1ccccc1)C(=O)[C@@]1(C)CO1 [Oprozomib],0.371
10,CC(NC(=O)C(Cc1ccccc1)NC(=O)OCc1ccccc1)C(=O)CF (configuration not stated),0.979
11,CC(=O)NC(Cc1ccccc1)C(=O)O (configuration not stated) [Afalanine],0.984
12,Cc1cc(F)c(C(=O)Nc2cccc(-c3nncn3C(C)C)n2)cc1-n1cnc(C2CC2)c1 [Selonsertib],0.918
13,O=c1[nH]c(=O)n([C@@H]2O[C@H](CO)[C@@H](O)[C@H]2O)cc1F [5-Fluorouridine],0.837
14,Cn1nccc1Nc1nccc(-c2cc3c(s2)C(C)(C)N(CCN2CCOCC2)C3=O)n1,1.06
15,Cc1nc(-c2cn3c(n2)-c2ccc(-c4cnn(C(C)(C)C(N)=O)c4)cc2OCC3)n(C(C)C)n1 [Taselisib],0.425
16,CC(C)n1ncnc1-c1cn2c(n1)-c1ccc(O[C@@H](C)C(N)=O)cc1OCC2,0.717
17,O[C@H]1[C@H]2c3cc4c(cc3CN3CCC(=C[C@@H]1O)[C@H]23)OCO4 [Lycorine chloride],0.966
18,CC(=O)N[C@H]1CSSC[C@@H](C(N)=O)NC(=O)[C@H](C(C)C)NC(=O)[C@H](C)NC(=O)[C@H](Cc2c[nH]cn2)NC1=O [Exherin trifluoroacetate],1.11
19,COc1cc2c(NC3CCN(C(C)C)CC3)nc(C3CCCCC3)nc2cc1OCCCN1CCCC1,1.15
20,N[C@@H](CCCCNC(=O)C(F)(F)F)C(=O)O [N-6-Trifluoroacetyl-L-lysine],0.966
21,Cc1ncc(NC(=O)c2ccc(CN3CCN(C)CC3)c(C(F)(F)F)c2)cc1Nc1nccc(-c2cccnc2)n1 [Flumatinib],1.15
22,Cc1ccc(C(=O)Nc2ccc(CN3CCN(C)CC3)c(C(F)(F)F)c2)cc1C#Cc1cnc2[nH]ncc2c1,0.423
23,CCN1CCN(Cc2ccc(NC(=O)c3ccc(C)c(NC(=O)c4cncc(-c5cccs5)c4)c3)cc2C(F)(F)F)CC1,0.789
24,Cc1ccc(C(=O)Nc2ccc(CN3CCN(C)CC3)c(C(F)(F)F)c2)cc1C#Cc1cnc2[nH]ncc2c1 [GZD824 Dimesylate],0.33

row,SMILES,cell viability
1,Cc1ccc(C(=O)Nc2ccc(CN3CCN(C)CC3)c(C(F)(F)F)c2)cc1C#Cc1cnc2cccnn12 [Ponatinib],0.834
2,CS(=O)(=O)Nc1ccc([N+](=O)[O-])cc1OC1CCCCC1,1.12
3,Cc1ccc(/C(=C\CN2CCCC2)c2ccccn2)cc1 [Triprolidine hydrochloride],1.18
4,S=C(N/N=C1/CCCc2cccnc21)N1CCN(c2ccccn2)CC1,1.09
5,C/C(=N\NC(=S)N1CCC1)c1ccccn1,0.362
6,Cn1c(O)c(C2=c3ccccc3=NC2=O)c2ccccc21 [Methylisoindigotin],0.85
7,CC(C)=CCc1cc2c(cc1O)oc(=O)c1c3ccc(O)cc3oc21 [Psoralidin],1.15
8,CC(C)c1nc(CN(C)C(=O)N[C@@H](CCN2CCOCC2)C(=O)N[C@H](CC[C@H](Cc2ccccc2)NC(=O)OCc2cncs2)Cc2ccccc2)cs1 [Cobicistat],1.02
9,COc1ccc(C[C@H](NC(=O)[C@H](C)NC(=O)CN2CCOCC2)C(=O)N[C@@H](Cc2ccccc2)C(=O)C2(C)CO2)cc1 (stereo in doubt),1.03
10,CC(C)C[C@H](NC(=O)[C@H](CCc1ccccc1)NC(=O)CN1CCOCC1)C(=O)N[C@@H](Cc1ccccc1)C(=O)N[C@@H](CC(C)C)C(=O)[C@@]1(C)CO1 [Carfilzomib],0.116
11,N[C@@H](CSCCB(O)O)C(=O)O,0.835
12,O=C(O)Cn1c2c(c3cc(F)ccc31)CN(C(=O)c1cccc3ccccc13)CC2 [Setipiprant],1.18
13,CC(C)(C)c1ccc(C(=O)NC(=S)Nc2ccc(N)cc2)cc1 [Tenovin3],0.734
14,CCCCCCCCCCCCCC(=S)NCCCC[C@H](NC(=O)OCc1ccccc1)C(=O)Nc1ccccc1 [Thiomyristoyl],1.11
15,C/C=C1\NC(=O)[C@H]2CSSCC/C=C/[C@H](CC(=O)N[C@H](C(C)C)C(=O)N2)OC(=O)[C@H](C(C)C)NC1=O [Romidepsin],0.116
16,O=c1nc(N2CCN(CC3CCCCC3)CC2)sc2c([N+](=O)[O-])cc(C(F)(F)F)cc12,0.985
17,CCC(Sc1nnc2c(n1)[nH]c1ccccc12)C(=O)N1c2ccccc2Sc2ccccc21 (configuration not stated) [Inauhzin],1.06
18,CCc1c2c(nc3ccc(O)cc13)-c1cc3c(c(=O)n1C2)COC(=O)[C@]3(O)CC,0.263
19,CCc1c2c(nc3ccc(OC(=O)N4CCC(N5CCCCC5)CC4)cc13)-c1cc3c(c(=O)n1C2)COC(=O)[C@]3(O)CC [Irinotecan],1.07
20,CC[C@@]1(O)C(=O)OCc2c1cc1n(c2=O)Cc2cc3cc(O)ccc3nc2-1 [10-Hydroxycamptothecin],0.304
21,CC[C@@]1(O)C(=O)OCc2c1cc1n(c2=O)Cc2cc3c(CN(C)C)c(O)ccc3nc2-1 [Topotecan hydrochloride],0.245
22,CC[C@@]1(O)C(=O)OCc2c1cc1n(c2=O)Cc2cc3cc(O)ccc3nc2-1 [Hydroxy Camptothecine],0.255
23,CCc1c2c(nc3ccc(OC(=O)N4CCC(N5CCCCC5)CC4)cc13)-c1cc3c(c(=O)n1C2)COC(=O)[C@]3(O)CC [Irinotecan hydrochloride trihydrate],1.05
24,COc1ccc(S(=O)(=O)NCc2ccc(C(=O)NCCc3ccc(Cl)cn3)cc2)cc1,1.14

row,SMILES,cell viability
1,CN1CCN(c2ccc(C(=O)Nc3cc(-c4cccc(NS(=O)(=O)c5ccccc5)c4)[nH]n3)cc2)CC1,0.98
2,CC(C)Cc1ccc(-c2nc(-c3ccc(CN4CC(C(=O)O)C4)c(F)c3)no2)cc1 [S1p-receptor-agonist-1],1.03
3,OC(CCN1CCCCC1)(c1ccccc1)C1CCCCC1 (racemic) [DL-trihexyphenidyl hydrochloride],0.964
4,CCCC[S+]([O-])c1sc2nc(-c3cccs3)cc(-c3ccccc3)c2c1N (configuration not stated),1
5,Nc1c(S(=O)(=O)c2ccccc2)c2nc3ccccc3nc2n1-c1ccc(F)cc1,1.11
6,Cc1cccc(C)c1N(CC(=O)Nc1ccc(-c2ncon2)cc1)C(=O)C1CCS(=O)(=O)CC1 [Amenamevir],0.926
7,CC(C)=CC(=O)CCC(=O)N1CCN(Cc2cc3nc(-c4cccc5[nH]ncc45)nc(N4CCOCC4)c3s2)CC1,0.892
8,O=C1Nc2ccccc2/C1=C/c1ccc(F)cc1,1.04
9,N#Cc1c(-c2ccccc2)cc(-c2cc(Br)ccc2O)[nH]c1=O,0.907
10,CC/C(=C(/c1ccc(/C=C/C(=O)O)cc1)c1ccc2[nH]ncc2c1)c1ccc(F)cc1Cl,1.07
11,CCOC(=O)c1c(C)[nH]c(C=C2C(=O)Nc3ccccc32)c1C [VEGFR2 Kinase Inhibitor I],1.19
12,COc1c(O[C@@H]2O[C@H](CO)[C@@H](O)[C@H](O)[C@H]2O)cc2occ(-c3ccc(O)cc3)c(=O)c2c1O [Tectoridin],1.03
13,Cc1[nH]c2ccccc2c1CCNC(=O)c1cccs1,0.919
14,CN(C)Cc1ccc(S(=O)(=O)n2ccc(/C=C/C(=O)NO)c2)cc1 [Resminostat hydrochloride],1.15
15,Cc1[nH]c2ccccc2c1CCNCc1ccc(/C=C/C(=O)NO)cc1 [Panobinostat],0.22
16,Cc1ccc(S(=O)(=O)Nc2cc(C(F)(F)F)ccc2C(=O)Nc2nc(-c3ccccc3)cs2)cc1,0.852
17,CCC(=O)O[C@]1(C(=O)CO)CC[C@H]2[C@@H]3CCC4=CC(=O)CC[C@]4(C)[C@H]3CC[C@@]21C [17 alpha-propionate],0.936
18,NC[C@H]1OB(O)c2c(OCCCO)cccc21 [Epetraborole hydrochloride],1.11
19,Cc1cc(O)c(-c2ccc(C(C)CN)cc2)c2c1[nH]c(=O)c1sccc12 (configuration not stated),0.15
20,O=C1C[C@@H](c2ccccc2)Oc2cc(O)cc(O)c21 [Pinocembrin],0.964
21,C[C@H](CCOc1cccc(CC(=O)O)c1)N(Cc1cccc(C(F)(F)F)c1Cl)CC(c1ccccc1)c1ccccc1,0.781
22,C=C1CC[C@H]2C(=C)CC[C@H]3C(=C)C(=O)O[C@@H]3[C@@H]12 [Dehydrocostus Lactone],0.984
23,CC(C)=CCC[C@](C)(O)[C@H]1CC[C@]2(C)[C@@H]1[C@H](O)C[C@@H]1[C@@]3(C)CC[C@H](O)C(C)(C)[C@@H]3CC[C@]12C [(20S)-Protopanaxadiol],0.908
24,Cc1c(-c2ccc(N3CCc4cccc(C(=O)Nc5nc6ccccc6s5)c4C3)nc2C(=O)O)cnn1CC12CC3CC(CC(C3)C1)C2,0.806
